From article PMC5540273 (PLoS ONE, 2017)

Legend:
Details in all cases: concentration: 1 μM, replicates: in singlicate; n = 1
CDC2L2 = tested on: CDC2L2
CDC2L5 = tested on: T1, CDC2L5
T1 construct: gene CDK13

CDK11 = tested on: T2, CDK11
T2 construct: gene CDK19

CDK2 = tested on: CDK2
CDK3 = tested on: CDK3
CDK4-cyclinD1 = tested on: CDK4-cyclinD1
CDK4-cyclinD3 = tested on: CDK4-cyclinD3
CDK4 = tested on: CDK4
CDK5 = tested on: CDK5
CDK7 = tested on: CDK7
CDK8 = tested on: CDK8
CDK9 = tested on: CDK9
CDKL1 = tested on: CDKL1
CDKL2 = tested on: CDKL2
CDKL3 = tested on: CDKL3
CDKL5 = tested on: CDKL5
CHEK1 = tested on: CHEK1
CHEK2 = tested on: CHEK2
CIT = tested on: CIT
CLK1 = tested on: CLK1
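Further: KINOMEscan kinase panel screen.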

SMILES	%Inh (CDC2L2) [%]	%Inh (CDC2L5) [%]	%Inh (CDK11) [%]	%Inh (CDK2) [%]	%Inh (CDK3) [%]	%Inh (CDK4-cyclinD1) [%]	%Inh (CDK4-cyclinD3) [%]	%Inh (CDK4) [%]	%Inh (CDK5) [%]	%Inh (CDK7) [%]	%Inh (CDK8) [%]	%Inh (CDK9) [%]	%Inh (CDKL1) [%]	%Inh (CDKL2) [%]	%Inh (CDKL3) [%]	%Inh (CDKL5) [%]	%Inh (CHEK1) [%]	%Inh (CHEK2) [%]	%Inh (CIT) [%]	%Inh (CLK1) [%]
Cl.Cl.NC(CNC(=O)c1cc(Br)c(-c2ccnc3[nH]ccc23)s1)c1ccccc1 (stereo not shown) [GSK1322949]	9	0	42	0	25	17	0	23	0	47	60	15	12	26	0	5	0	46	98.1	90.9
Fc1cc(Cl)ccc1Nc1ccnc2cc(-c3ccc(CN4CCOCC4)o3)ccc12 [GW560109]	0	0	0	0	18	0	0	0	0	0	0	0	0	58	0	0	12	46	43	17
COc1ccc(C2=C(Nc3cccc(O)c3)C(=O)NC2=O)cc1 [SB-390766]	0	0	93.8	98.3	42	20	9	35	0	0	0	0	0	7	32	3	2	0	4	86
Cc1ccc(O)cc1Nc1ccnc2cc(-c3ccc(CN4CCCCC4)o3)ccc12 [GW557777]	4	0	7	0	8	0	7	0	0	0	0	0	7	0	5	0	13	0	40	24
COc1cccc(NC(=O)NCCNc2ccnc(Nc3ccc(F)cc3)n2)c1 [GSK1379879]	27	0	22	0	0	9	1	0	0	0	27	0	0	15	0	0	0	0	6	17
CN(c1ccc2c(c1)nc(NCc1ccccc1)n2C)c1ccnc(Nc2ccc(CS(C)(=O)=O)cc2)n1.Cl [GW811603]	80	49	24	0	0	35	0	34	0	20	79	15	20	0	16	9	0	0	55	31
COc1cccc(C2=C(Nc3cccc(O)c3)C(=O)NC2=O)c1 [SB-390771]	15	0	0	18	13	0	0	0	0	98.3	17	0	86	7	0	0	0	0	4	73
Cc1cccc(Nc2nc(N[C@H]3CCCC[C@H]3N)ncc2C(N)=O)c1.Cl [GSK986310]	11	0	24	0	24	0	1	0	5	48	0	17	9	28	0	0	57	1	66	42
CC(C)(C)c1ccc(C(=O)Nc2cn3cc(-n4ccnc4)ccc3n2)cc1	1	7	1	12	0	0	0	0	8	4	5	3	29	0	18	7	0	0	44	92.4
CCn1cnc2c(NCc3ccccc3)ncnc21 [SKF-96418]	0	10	0	0	0	0	0	8	0	0	40	20	13	10	12	0	0	0	16	0
c1ccc(Oc2ccc(Nc3ccnc4cc(-c5ccc(CN6CCCCC6)o5)ccc34)cc2)nc1 [GW567143]	9	0	0	0	7	0	0	18	0	45	14	0	0	12	0	19	0	74	6	1
Cc1ccc(C)c(NC(=O)Nc2ccc(C)c(-c3ccc(C(=O)Nc4ccncc4)cc3)c2)c1 [GSK1398473]	5	0	74	0	0	0	2	0	2	0	4	0	0	42	0	24	22	0	96.1	24
COc1cccc2c(-c3ccncc3)c(-c3ccc(F)cc3)nn12 [GW468513]	4	0	8	4	6	27	0	0	0	0	42	0	2	38	0	0	0	0	98	6
N#Cc1cnc2cc(-c3cnc(CNCCN4CCOCC4)s3)ccc2c1Nc1ccc(Oc2ccccc2)cc1 [GW664114]	6	0	0	0	7	0	4	10	0	15	10	0	0	61	0	29	0	82	22	40
Cl.Cl.NCC(NC(=O)c1cc(-c2cccnc2)c(-c2ccnc3[nH]ccc23)s1)c1ccccc1 (stereo not shown) [GSK1323434]	9	0	8	3	26	39	0	79	0	50	43	1	66	23	0	0	0	55	100	71
O=C(Nc1n[nH]c2cc(-c3cccs3)ccc12)C1CC1 [SB-731284]	0	85	0	65	16	0	18	8	0	48	15	3	50	98.1	0	14	0	0	24	0
COc1cc(Nc2nccc(N3CCC(NS(=O)(=O)c4ccc(NC(C)=O)cc4)CC3)n2)cc(OC)c1OC [GSK1379825]	0	0	0	0	7	16	0	0	0	0	31	0	19	24	0	0	0	0	17	2
Cc1ccc(NC(=O)c2ccnc(N3CCCCC3)c2)cc1-c1ccc(C(=O)NCC2CC2)cc1 [GW775610]	0	0	0	36	0	20	0	0	8	0	39	1	9	33	0	75	0	39	38	11
Nc1ncc(-c2cn[nH]c2)c2scc(-c3ccc4c(c3)CCN4C(=O)Cc3ccccc3)c12 [GSK2593067]	0	0	23	0	2	0	0	0	0	0	37	0	0	28	0	0	0	0	0	40
CSc1ccc(NC2=C(c3ccc(Cl)cc3)C(=O)NC2=O)cc1 [SB-317658]	2	0	0	6	18	0	0	12	28	36	0	0	0	0	0	0	0	13	0	17
COc1cc(Nc2ccnc3cc(-c4ccncc4)ccc23)cc(OC)c1OC.Cl [GW494610]	0	0	2	1	1	39	0	27	0	0	43	0	100	8	11	0	0	0	41	9

SMILES	%Inh (CDC2L2) [%]	%Inh (CDC2L5) [%]	%Inh (CDK11) [%]	%Inh (CDK2) [%]	%Inh (CDK3) [%]	%Inh (CDK4-cyclinD1) [%]	%Inh (CDK4-cyclinD3) [%]	%Inh (CDK4) [%]	%Inh (CDK5) [%]	%Inh (CDK7) [%]	%Inh (CDK8) [%]	%Inh (CDK9) [%]	%Inh (CDKL1) [%]	%Inh (CDKL2) [%]	%Inh (CDKL3) [%]	%Inh (CDKL5) [%]	%Inh (CHEK1) [%]	%Inh (CHEK2) [%]	%Inh (CIT) [%]	%Inh (CLK1) [%]
CN(c1ccc(NC(=O)N2CCN(CCCN3CCOCC3)CC2)cc1)c1ccnc(Nc2ccc(CS(C)(=O)=O)cc2)n1.Cl [GW830899]	1	0	0	0	18	0	0	0	0	0	44	0	100	9	0	0	0	0	16	7
Nc1ncc(-c2ccc3nccc(-c4ccncc4)c3c2)cc1S(=O)(=O)N1CCCCC1 [GSK1693850]	21	0	73	0	7	9	13	0	0	80	45	5	0	27	0	0	1	23	31	81
Nc1ncnc2scc(-c3ccc(NC(=O)Cc4cc(F)ccc4F)cc3)c12.O=C(O)C(F)(F)F [SB-731254-M]	36	0	99	0	0	0	11	0	2	0	93.8	0	30	28	2	5	9	0	12	16
O=C(Nc1c(F)cccc1F)c1cc(C(=O)c2ccccc2F)c[nH]1 [GSK1326180]	0	0	6	0	16	33	0	14	0	0	14	0	0	7	0	0	0	11	5	22
CC(C)c1nc(-c2cccc(NS(=O)(=O)c3c(F)cccc3F)c2)c(-c2ccnc(Nc3ccc(N4CCOCC4)nc3)n2)s1.Cl [GSK1723980]	0	79	0	99.1	99.7	96.2	56	94.4	98.9	62	6	75	74	98.9	24	97.8	0	13	97.5	0
CCn1c(-c2nonc2N)nc2c(-c3ccccc3)ncc(OCCCN)c21.O=C(O)C(F)(F)F.O=C(O)C(F)(F)F [GSK260205]	0	0	0	0	0	0	0	0	0	0	1	0	7	31	0	0	0	0	98.9	14
CN(C)c1ncnc2nc[nH]c12 [SKF-31736]	0	11	0	0	17	0	0	25	0	0	35	0	23	4	0	19	0	0	12	8
O=C(O)C(F)(F)F.O=c1[nH]ccc2nc(N[C@@H]3CCNC3)nc(Nc3ccc4c(c3)S(=O)(=O)CC4)c12 [GSK2181306]	0	0	0	62	53	90.6	69	50	76	85	0	30	40	44	0	0	98.3	82	84	74
O=C(Nc1n[nH]c2nc(-c3ccccc3O)ccc12)C1CC1 [SB-711880]	0	11	0	37	22	25	17	0	0	7	0	0	42	98.5	17	0	3	0	0	66
Cc1ccccc1CC(=O)N1CCc2cc(-c3cn(C)c4ncnc(N)c34)ccc21 [GSK2603346]	3	0	81	6	2	0	0	29	0	0	83	0	0	17	0	0	18	0	32	15
COc1cccc(CC(=O)N2CCc3cc(-c4cn(C)c5ncnc(N)c45)ccc32)c1 [GSK2608899]	8	0	98.4	18	12	0	0	25	6	4	96.6	12	1	4	0	0	0	0	5	29
Cc1ccc(Nc2ccnc(Nc3ccc(C)c(F)c3)n2)cc1O.Cl [GW582868]	0	0	6	0	0	0	5	0	0	0	0	0	9	40	0	0	0	0	28	13
Cn1cc(-c2ccc3c(c2)CCN3C(=O)Cc2cc(F)cc(F)c2F)c2c(N)ncnc21 [GSK2634140]	19	0	86	8	45	0	0	26	0	0	88	3	8	29	0	3	9	0	36	16
CC(C)NCC(Cc1ccccc1)NC(=O)c1cc(Br)c(-c2ccnc3[nH]ccc23)s1.Cl.Cl (stereo not shown) [GSK1383281]	39	0	31	0	0	0	0	0	0	16	34	0	17	11	0	0	0	39	53	40
COc1cc(Nc2nccc(N3CCC(NC(=O)Nc4ccc5c(c4)OCO5)C3)n2)cc(OC)c1OC (stereo not shown) [GSK1379766]	18	0	2	0	2	0	14	0	0	0	46	0	0	41	0	0	0	4	0	25
Nc1cccc(-c2ccc3c(N)n[nH]c3c2)c1 [GSK2193613]	16	0	8	1	0	13	0	0	0	15	42	3	19	23	0	0	0	6	30	43
Cl.N#CCc1ccc(Nc2nccc(Nc3ccc(Oc4ccccc4)cc3)n2)cc1 [GW639905]	1	0	0	0	4	0	3	0	0	0	0	0	3	55	0	0	38	0	41	23
COC(=O)Nc1nc2cc(Oc3ccc(NC(=O)Nc4cccc(SC)c4)cc3)ccc2[nH]1.Cl [GW697999]	1	0	8	0	8	34	0	49	0	54	47	0	21	86	0	0	2	28	98	19
CS(=O)(=O)c1cccc(CNc2nc(Nc3ccc4c(c3)CCC(=O)N4)ncc2C(F)(F)F)c1	0	0	0	30	12	0	0	6	22	80	0	8	23	37	10	0	0	0	37	46
CCOc1nccc(-c2c(-c3ccc(F)cc3)ncn2C2CCNCC2)n1 [SB-249175]	13	34	12	5	0	33	10	26	12	24	25	1	1	0	17	7	0	16	10	0
